PubChem BioAssay (NCATS)
Where “and” joins values, the source holds several entries; their conditions need not be identical. Equal entries are not always repeated. Records with an inconclusive call do not appear. Entries that show only a call come without a potency. Calls of active or inactive are those of the source. Unless noted, the call rests on the fitted dose curve; in most records, active means well fitted curve in the direction sought with a large enough effect; inconclusive means small, poorly fitted or top-dose-only effect, or another doubt; inactive means no such curve, though single readings can be large; an effect the other way counts as inactive or inconclusive.

Assays:
[1] = biological target: Thyroid hormone receptor beta (Homo sapiens) (UniProt P10828); experiment: qHTS assay for small molecule agonists of thyroid hormone receptor beta signaling (AID 588545; calls by dose curve)
Chain of Thyroid hormone receptor beta (Homo sapiens) (P10828 whole entry, looked up): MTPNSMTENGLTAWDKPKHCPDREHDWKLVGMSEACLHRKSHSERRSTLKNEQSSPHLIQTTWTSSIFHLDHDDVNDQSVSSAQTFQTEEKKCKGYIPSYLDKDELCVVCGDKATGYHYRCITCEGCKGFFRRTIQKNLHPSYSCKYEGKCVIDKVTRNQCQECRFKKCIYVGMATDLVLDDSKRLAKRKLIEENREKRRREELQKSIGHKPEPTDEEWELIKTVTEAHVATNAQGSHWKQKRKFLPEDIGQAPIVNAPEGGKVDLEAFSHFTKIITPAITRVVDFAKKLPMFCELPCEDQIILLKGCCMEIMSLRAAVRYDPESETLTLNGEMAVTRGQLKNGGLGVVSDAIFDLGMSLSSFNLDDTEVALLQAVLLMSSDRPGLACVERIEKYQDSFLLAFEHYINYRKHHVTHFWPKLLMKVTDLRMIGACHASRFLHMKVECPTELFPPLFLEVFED
Method in brief: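 Cells (2500/well) were seeded, incubated 4 hrs at 37 C, dosed with a compound series, incubated 18 hrs, loaded with CCF4 dye for 2 hrs at RT, then read for fluorescence. Data were scaled between DMSO (0%) and 10 nM T3 (100%).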

[2] = qHTS assay for small molecule antagonists of retinoid X receptor alpha signaling (AID 588546; active means well fitted inhibition curve with a large enough effect in the signal ratio, with a control signal flat, not every such curve was filed as active; the % refers to the signal ratio;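 further: cells stimulated with 9-cis-retinoic acid as agonist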); settings: HEK293T RXRa-UAS-bla, beta-lactamase ratio, antagonist mode; measured here: W530 green channel, cytotoxicity proxy
Method in brief: (§1)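 Beta-lactamase reporter inhibition, read as CCF4 fluorescence ratio (ex 405, em 460/530 nm) after 2 h at RT. HEK293T UAS-bla cells, 2500/well, were stimulated with 9-cis-RA at 500 or 100 nM final alongside test compound for 18 h at 37 C.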

[3] = biological target: Retinoic acid receptor RXR-alpha (Homo sapiens) (UniProt P19793); experiment: as above; settings: HEK293T RXRa-UAS-bla, beta-lactamase ratio, antagonist mode
Chain of Retinoic acid receptor RXR-alpha (Homo sapiens) (P19793 whole entry, looked up): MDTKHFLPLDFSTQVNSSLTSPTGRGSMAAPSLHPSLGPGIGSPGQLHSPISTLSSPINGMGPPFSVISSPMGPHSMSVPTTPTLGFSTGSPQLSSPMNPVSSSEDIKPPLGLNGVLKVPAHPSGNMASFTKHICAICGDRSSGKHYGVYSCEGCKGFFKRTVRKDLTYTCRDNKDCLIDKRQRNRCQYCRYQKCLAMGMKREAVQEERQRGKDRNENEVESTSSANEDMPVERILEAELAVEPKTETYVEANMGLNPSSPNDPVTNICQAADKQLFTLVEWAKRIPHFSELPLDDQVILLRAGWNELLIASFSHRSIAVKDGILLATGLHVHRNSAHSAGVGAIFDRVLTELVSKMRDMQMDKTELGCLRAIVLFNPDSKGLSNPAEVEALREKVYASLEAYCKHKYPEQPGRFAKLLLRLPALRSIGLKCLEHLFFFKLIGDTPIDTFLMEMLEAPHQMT
Method in brief: as §1

[4] = biological target: Thyroid hormone receptor beta (Homo sapiens) (UniProt P10828); experiment: qHTS assay for small molecule antagonists of thyroid hormone receptor beta signaling (AID 588547; active means well fitted inhibition curve with a large enough effect in the signal ratio, with a control signal flat, not every such curve was filed as active; the % refers to the signal ratio;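 further: cells stimulated with 0.4 nM T3 agonist during compound exposure; series mostly up to about 77 µM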); settings: TR-UAS-bla HEK293, beta-lactamase ratio, antagonist mode, 18 h
Method in brief: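 Inhibition of T3-driven (0.4nM final) beta-lactamase reporter activity was measured over 0.59 nM to 92 uM compound after 18 h at 37 C. The cells were GripTite HEK293 TR-UAS-bla in charcoal/dextran-stripped serum, with CCF4 ratio read-out and IC50 from Hill fits.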

[5] = biological target: Voltage-gated inwardly rectifying potassium channel KCNH2 (Homo sapiens) (UniProt Q12809); experiment: qHTS Assay for Small Molecule Inhibitors of the Human hERG Channel Activity (AID 588834);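 further: lower thallium flux fluorescence means stronger hERG block; nearly all actives have a fitted effect of over 50% in size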; further: potency means the concentration at half of the fitted maximal effect
Chain of Voltage-gated inwardly rectifying potassium channel KCNH2 (Homo sapiens) (Q12809 whole entry, looked up): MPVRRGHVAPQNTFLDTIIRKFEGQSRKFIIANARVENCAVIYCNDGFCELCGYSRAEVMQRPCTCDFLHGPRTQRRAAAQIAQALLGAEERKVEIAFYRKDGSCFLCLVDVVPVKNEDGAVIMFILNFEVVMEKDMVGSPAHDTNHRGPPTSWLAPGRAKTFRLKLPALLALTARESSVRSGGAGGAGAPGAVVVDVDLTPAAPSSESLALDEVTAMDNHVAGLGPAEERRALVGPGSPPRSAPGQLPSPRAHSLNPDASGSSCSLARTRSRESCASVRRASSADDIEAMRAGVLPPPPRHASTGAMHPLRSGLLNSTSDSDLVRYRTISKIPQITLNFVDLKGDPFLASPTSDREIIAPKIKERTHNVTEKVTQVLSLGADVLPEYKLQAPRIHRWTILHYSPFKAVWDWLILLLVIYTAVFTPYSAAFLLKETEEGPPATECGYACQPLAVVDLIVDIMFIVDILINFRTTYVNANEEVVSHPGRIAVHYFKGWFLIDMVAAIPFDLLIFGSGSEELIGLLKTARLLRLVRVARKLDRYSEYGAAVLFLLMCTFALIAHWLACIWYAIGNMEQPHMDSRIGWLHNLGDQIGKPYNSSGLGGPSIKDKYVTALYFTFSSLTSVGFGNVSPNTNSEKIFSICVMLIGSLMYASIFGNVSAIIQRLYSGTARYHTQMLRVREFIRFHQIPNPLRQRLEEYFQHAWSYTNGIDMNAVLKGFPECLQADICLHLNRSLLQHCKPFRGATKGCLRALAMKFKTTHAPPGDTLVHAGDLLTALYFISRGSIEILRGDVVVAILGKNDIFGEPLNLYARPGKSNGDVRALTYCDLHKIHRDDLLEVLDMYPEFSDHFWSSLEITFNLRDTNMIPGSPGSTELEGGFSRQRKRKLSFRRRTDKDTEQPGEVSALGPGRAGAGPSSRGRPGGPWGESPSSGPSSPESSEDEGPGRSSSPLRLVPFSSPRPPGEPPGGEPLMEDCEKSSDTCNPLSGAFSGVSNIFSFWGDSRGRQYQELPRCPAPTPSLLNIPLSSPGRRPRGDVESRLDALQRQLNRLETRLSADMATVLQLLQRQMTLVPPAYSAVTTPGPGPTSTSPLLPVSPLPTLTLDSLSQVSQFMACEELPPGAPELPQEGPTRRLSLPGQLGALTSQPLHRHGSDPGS
Method in brief: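 Blockade is seen as reduced FluxOR thallium-flux fluorescence in U2OS cells expressing hERG from a BacMam construct, in Opti-MEM with 2% FCS. Concentration-response data fitted to the Hill equation for AC50.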

[6] = biological target: Luciferin 4-monooxygenase (Photinus pyralis) (UniProt P08659); experiment: Biochemical firefly luciferase enzyme assay for NPC (AID 624030); further: nearly all actives have a fitted effect of over 70% in size; further: potency means the concentration at half of the fitted maximal effect
Chain of Luciferin 4-monooxygenase (Photinus pyralis) (P08659 whole entry, looked up): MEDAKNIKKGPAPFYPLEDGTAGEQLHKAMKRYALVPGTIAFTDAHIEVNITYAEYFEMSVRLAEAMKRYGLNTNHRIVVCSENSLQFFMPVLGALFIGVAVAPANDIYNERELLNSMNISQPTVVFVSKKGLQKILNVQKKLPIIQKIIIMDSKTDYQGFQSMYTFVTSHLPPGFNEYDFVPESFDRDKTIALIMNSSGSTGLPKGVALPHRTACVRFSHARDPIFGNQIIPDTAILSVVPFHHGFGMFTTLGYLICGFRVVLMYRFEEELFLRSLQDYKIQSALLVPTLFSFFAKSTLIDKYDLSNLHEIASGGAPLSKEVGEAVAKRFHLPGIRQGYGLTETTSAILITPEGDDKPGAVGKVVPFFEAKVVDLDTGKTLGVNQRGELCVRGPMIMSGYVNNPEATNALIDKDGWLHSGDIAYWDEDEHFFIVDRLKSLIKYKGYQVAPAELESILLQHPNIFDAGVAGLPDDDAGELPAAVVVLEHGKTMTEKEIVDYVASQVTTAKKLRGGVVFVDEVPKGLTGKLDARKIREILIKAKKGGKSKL
Method in brief: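 Direct inhibition of firefly luciferase enzyme (10 nM final, 50 mM Tris Acetate) assessed by luminescence within 5 minutes. Percent activity scaled between DMSO and PTC124 positive control, with concentration-effect curves classified by fit quality and response.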

[7] = S16 Schwann cell viability assay (CellTiter-Glo assay) (AID 624031);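 further: native untransfected S16 rat Schwann cells; cellular ATP luminescence as a viability measure; series mostly up to about 58 µM; nearly all actives have a fitted effect of over 70% in size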
Method in brief: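 Following overnight culture in 10% FBS DMEM, parental S16 rat Schwann cells are dosed for 24 h at 37 °C. Viability is read as CellTiter-Glo luminescence and expressed as % activity relative to DMSO (0%) and no-cell wells.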

[8] = S16 Schwann cell PMP22 intronic element firefly luciferase assay (AID 624032); further: series mostly up to about 58 µM; nearly all actives have a fitted effect of over 30% in size
Method in brief: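 Luciferase reporter of PMP22 intronic-element expression in stably transfected S16 rat Schwann cells, read by ONE-Glo luminescence after 24 h compound exposure at 37 C. Activity scaled between DMSO (0%) and positive-control PTC124; concentration-effect curves quality-classified.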

[9] = biological target: Glutaminase kidney isoform, mitochondrial (Homo sapiens) (UniProt O94925); experiment: qHTS for Inhibitors of Glutaminase (GLS): LOPAC Validation (AID 624146); further: nearly all actives have a fitted effect of over 60% in size; further: potency means the concentration at half of the fitted maximal effect
Chain of Glutaminase kidney isoform, mitochondrial (Homo sapiens) (O94925 whole entry, looked up, canonical isoform): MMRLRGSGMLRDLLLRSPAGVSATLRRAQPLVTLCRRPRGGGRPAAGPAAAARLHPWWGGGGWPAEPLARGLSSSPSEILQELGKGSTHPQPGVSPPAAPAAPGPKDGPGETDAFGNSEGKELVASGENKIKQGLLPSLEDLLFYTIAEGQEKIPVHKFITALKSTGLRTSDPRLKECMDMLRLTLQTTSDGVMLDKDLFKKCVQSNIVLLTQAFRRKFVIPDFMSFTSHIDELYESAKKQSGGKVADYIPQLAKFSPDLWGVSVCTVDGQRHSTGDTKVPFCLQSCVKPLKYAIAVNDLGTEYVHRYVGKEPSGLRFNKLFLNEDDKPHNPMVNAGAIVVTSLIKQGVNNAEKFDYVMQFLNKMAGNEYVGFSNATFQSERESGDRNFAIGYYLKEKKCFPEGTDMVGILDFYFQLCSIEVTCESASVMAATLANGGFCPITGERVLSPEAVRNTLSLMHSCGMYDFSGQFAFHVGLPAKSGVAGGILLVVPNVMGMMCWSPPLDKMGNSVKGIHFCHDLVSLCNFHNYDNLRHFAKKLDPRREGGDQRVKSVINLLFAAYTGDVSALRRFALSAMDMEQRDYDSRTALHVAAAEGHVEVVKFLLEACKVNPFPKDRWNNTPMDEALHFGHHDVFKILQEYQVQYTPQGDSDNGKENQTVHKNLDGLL
Method in brief: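 Coupled fluorescence readout: glutamate oxidase/HRP/Amplex Red detect glutamate formed by hKGA from L-glutamine (1 mM solution added). Buffer 45 mM KH2PO4 pH 8.2, 0.02% Tween-20; reads at t0 and 30 min RT.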

[10] = qHTS of Trypanosoma Brucei Inhibitors: LOPAC Validation (AID 624147)
Method in brief: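 Glycolytic pyruvate kinase of T. brucei was incubated with substrate, test compound and 130 uM ADP for 45 minutes at room temperature. Luminescent Kinase-Glo Plus signal was measured after 10 minutes.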

[11] = biological target: Glucagon-like peptide 1 receptor (Homo sapiens) (UniProt P43220); experiment: qHTS of GLP-1 Receptor Agonists: LOPAC Validation (AID 624148);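 further: luminescence from a luciferase reporter switched on by cAMP; higher luminescence signal means agonism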
Chain of Glucagon-like peptide 1 receptor (Homo sapiens) (P43220 whole entry, looked up): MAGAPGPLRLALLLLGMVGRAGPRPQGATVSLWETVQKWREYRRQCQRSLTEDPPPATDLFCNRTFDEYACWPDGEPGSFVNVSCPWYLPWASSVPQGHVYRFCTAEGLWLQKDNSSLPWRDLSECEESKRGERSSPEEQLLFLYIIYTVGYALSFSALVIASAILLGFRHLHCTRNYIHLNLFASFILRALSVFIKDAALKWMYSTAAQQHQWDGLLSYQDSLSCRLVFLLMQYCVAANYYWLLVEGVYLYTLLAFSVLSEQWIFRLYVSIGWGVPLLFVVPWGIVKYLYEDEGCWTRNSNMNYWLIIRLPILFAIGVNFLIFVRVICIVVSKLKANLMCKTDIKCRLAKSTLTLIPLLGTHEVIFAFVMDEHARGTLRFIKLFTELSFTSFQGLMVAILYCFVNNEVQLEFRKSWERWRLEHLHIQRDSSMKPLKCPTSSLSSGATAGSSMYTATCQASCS
Method in brief: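 Agonism scored as increased luciferase luminescence driven by cAMP in HEK293 clones carrying GLP-1R. Cells settled 12 hours, received compound for 4-6 hr at 37 deg C, 5% CO2, and were read after 12 min detection reagent at RT.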

[12] = qHTS of Nrf2 Activators: LOPAC Validation (AID 624149)
Method in brief: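 AREc32 cells carrying an ARE-driven firefly luciferase were grown overnight in OPTI-MEM with 5% FBS, then exposed to compounds for 24 hr at 37 deg C. Luciferase signal was read after 30 min with Steady-Glo at RT.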

[13] = HTS Assay for Allosteric Antagonists of the Human D2 Dopamine Receptor: Hit Validation in HTRF (AID 624455);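 further: stable D1 dopamine receptor cell line scored for blocking the D1 response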
Method in brief: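 Hits were examined in an HTRF assay using cells stably expressing the D1 dopamine receptor, scoring inhibition of the D1-mediated response. The preceding primary screen tracked calcium flux after an EC80 dopamine addition in force-coupled, inducible Hek293 Trex D2 cells.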

[14] = S16 Schwann cell PMP22 intronic element beta-lactamase assay (AID 624044; calls by dose curve; further: nearly all actives have a fitted effect of over 15% in size)
Method in brief: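 Rat S16 Schwann cells with beta-Lac driven by a PMP22 intronic element, compound-treated 24 h at 37 °C. LiveBLAzer FRET B/G read: 460 nm normalized to potassium clavulanate vs DMSO; 535 nm FRET as viability; concentration-effect curves classified.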

| Structure (SMILES) | outcome [1] | max response [2] | max response [3] | activity change % (negative = inhibition) [4] | Potency [5] | Potency [6] | Potency [7] | Potency [8] | Potency [9] | Potency [10] | Potency [11] | outcome [12] | Potency [13] | Potency [14] |
| --- | --- | --- | --- | --- | --- | --- | --- | --- | --- | --- | --- | --- | --- | --- |
| CCC1(c2ccccc2)C(=O)NCNC1=O | inactive | -5.6% and -16.4% | 16.1% (inactive) and -15.5% (inactive) | -16.1% (inactive) | inactive | inactive | inactive | inactive | inactive | inactive | inactive | inactive | – | – |
| Cn1c(=O)c2c(ncn2C)n(C)c1=O | – | 0.479% and 2.47% | -0.557% (inactive) and -14.2% (inactive) | – | inactive | inactive | – | inactive | inactive | inactive | inactive | inactive | inactive | – |
| Cn1cnc2c1c(=O)[nH]c(=O)n2C | inactive | -0.801% | -5.33% (inactive) | 8.64% (inactive) | – | inactive | inactive | inactive | inactive | inactive | inactive | inactive | – | inactive |
| O=c1[nH]cc(F)c(=O)[nH]1 | – | -11.8% | 17.9% (inactive) | – | inactive | inactive | – | – | inactive | inactive | inactive | inactive | – | – |
| COc1cc2c(c(OC)c1OC)-c1ccc(OC)c(=O)cc1[C@@H](NC(C)=O)CC2 | inactive | – | – | – | inactive | inactive | – | – | inactive | inactive | inactive | inactive | inactive | – |
| C[C@@H]1CC(=O)NN=C1c1ccc(NN=C(C#N)C#N)cc1 | – | – | – | – | inactive | – | – | – | – | – | – | – | – | – |
| CC(C)Cc1ccc(C(C)C(=O)O)cc1 (stereo not drawn) | inactive | 4.68% | -17.6% (inactive) | -8.69% (inactive) | inactive | inactive | inactive | inactive | inactive | inactive | inactive | inactive | inactive | – |
| Cc1cn([C@H]2C[C@H](N=[N+]=[N-])[C@@H](CO)O2)c(=O)[nH]c1=O | inactive | 15.5% and -2.05% | 5.84% (inactive) and -2.64% (inactive) | 5.41% (inactive) and 12% (inactive) | inactive | inactive | – | – | inactive | inactive | inactive | inactive | – | – |
| Nc1c2c(nc3ccccc13)CCCC2 | inactive | 12.8% | -6.99% (inactive) | -14.9% (inactive) | – | inactive | – | – | inactive | inactive | inactive | inactive | – | – |
| Clc1ccc(C(c2ccccc2Cl)C(Cl)Cl)cc1 (stereo not drawn) | inactive | – | – | -34.3% (inactive) | 31.6 µM (active) and 10 µM (active) and 5.62 µM (active) | inactive | inactive | – | inactive | inactive | inactive | inactive | inactive | – |
| CN(C)CCOC(c1ccccc1)c1ccccc1 | – | – | – | -3.52% (inactive) | – | – | – | inactive | – | inactive | inactive | inactive | inactive | – |
| Cn1c(=O)c2[nH]cnc2n(C)c1=O | inactive | -3.21% | -6.35% (inactive) | -10.4% (inactive) | – | inactive | – | – | – | inactive | inactive | inactive | inactive | – |
| C[C@](N)(Cc1ccc(O)c(O)c1)C(=O)O | inactive | -16.7% | -26.4% (inactive) | 1.38% (inactive) | inactive | inactive | inactive | inactive | inactive | – | inactive | inactive | inactive | – |
| CCOC(=O)C(C)(C)Oc1ccc(Cl)cc1 | inactive | -5.41% | 3.43% (inactive) | 7.19% (inactive) | inactive | inactive | inactive | inactive | inactive | inactive | inactive | inactive | – | inactive |
| CC(C)C(=O)Nc1ccc([N+](=O)[O-])c(C(F)(F)F)c1 | inactive | 2.09% and 2.52% | -17.5% (inactive) and 1.97% (inactive) | -0.269% (inactive) and 16% (inactive) | inactive | inactive | – | – | inactive | inactive | inactive | inactive | inactive | – |
| O=C(CCCN1CCC(O)(c2ccc(Cl)cc2)CC1)c1ccc(F)cc1 | inactive | 6.93% | -32.4% (inactive) | -36.9% (inactive) | – | inactive | – | – | inactive | inactive | inactive | – | – | – |
| CC12CC3CC(C)(C1)CC(N)(C3)C2 | – | – | – | – | inactive | inactive | – | inactive | inactive | inactive | inactive | inactive | – | – |
| COc1nc(C)nc(Cl)c1NC1=NCCN1 | – | – | – | – | inactive | inactive | inactive | inactive | inactive | inactive | inactive | inactive | – | – |
| NC(=O)NO | – | – | – | – | inactive | inactive | – | inactive | 8.91 µM (active) | inactive | inactive | inactive | – | – |
| NCCCCCC(=O)O | – | – | – | – | inactive | inactive | – | inactive | inactive | inactive | inactive | inactive | inactive | – |
| Cc1ccc(C(=O)Nc2ccc(S(=O)(=O)O)c3cc(S(=O)(=O)O)cc(S(=O)(=O)O)c23)cc1NC(=O)c1cccc(NC(=O)Nc2cccc(C(=O)Nc3cc(C(=O)Nc4ccc(S(=O)(=O)O)c5cc(S(=O)(=O)O)cc(S(=O)(=O)O)c45)ccc3C)c2)c1 | – | – | – | – | inactive | 11.4 µM (active) | – | inactive | – | – | inactive | inactive | inactive | – |
